# According to PubChem BioAssay (NCATS):
# Results filed as inconclusive are left out. A call without a number means that no potency is given here. Values without a mark were called inactive. The source made the active and inactive calls. Unless noted, calls follow the shape of the full dose curve.
# Experiments:
# [1] = target: Bile acid receptor (Homo sapiens) (UniProt Q96RI1); experiment: qHTS assay for small molecule antagonists of farnesoid X receptor signaling (AID 588526); conditions: HEK293T FXR-UAS-bla, beta-lactamase ratio, antagonist mode; series mostly up to 76.7 µM
# Procedure, shortened: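 Antagonist mode: titrated compounds tested against chenodeoxycholic acid stimulation (normalized to 50 uM CDCA and DMSO) in GeneBLAzer HEK293T cells for 16 h. Beta-lactamase read by CCF4 fluorescence; IC50 from Hill fits.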
# [2] = target: Glucocorticoid receptor (Homo sapiens) (UniProt P04150); experiment: qHTS assay for small molecule antagonists of glucocorticoid receptor signaling (AID 588533; active = well fitted inhibition curve with a large enough effect in the signal ratio, with a control signal flat, not every such curve was filed as active; the % refers to the signal ratio;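 also: cells stimulated with 2 nM dexamethasone as agonist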); conditions: HeLa MMTV-bla, GRE beta-lactamase ratio, antagonist mode, 18 h; series mostly up to 76.8 µM
# Procedure, shortened: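 Antagonist-mode qHTS: compound titrations added to GRE-bla HeLa cells, then dexamethasone 2 nM final; 18 h, 37 C. CCF4 FRET fluorescence normalized to dexamethasone and DMSO; IC50 from Hill fit.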
# [3] = target: Thyroid hormone receptor beta (Homo sapiens) (UniProt P10828); experiment: qHTS assay for small molecule antagonists of thyroid hormone receptor beta signaling (AID 588547; active = well fitted inhibition curve with a large enough effect in the signal ratio, with a control signal flat, not every such curve was filed as active; the % refers to the signal ratio;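 also: cells stimulated with 0.4 nM T3 agonist during compound exposure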); conditions: TR-UAS-bla HEK293, beta-lactamase ratio, antagonist mode, 18 h
# Procedure, shortened: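 TR-UAS-bla GripTite HEK293 cells in 2% charcoal/dextran FBS medium; compounds 0.59 nM to 92 uM with T3 at 0.4nM final, 18 h at 37 C. Beta-lactamase read by CCF4 fluorescence (460/530 nm); Hill fits gave IC50 and efficacy.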
# [4] = qHTS assay for small molecule activators of the nuclear factor-kappa B (NF-kB) signaling pathway (AID 651749; active = well fitted activation curve with a large enough effect in the signal ratio; the % refers to the signal ratio); conditions: NF-kB-bla ME-180 cells, beta-lactamase FRET ratio, 16 h; activation: hits give high values
# Procedure, shortened: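 In this qHTS format, compounds acting as activators increase NF-kB-driven beta-lactamase in ME-180 cells, measured as disrupted FRET after 16 hr exposure at 37C and 5% CO2.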
# [5] = target: Peroxisome proliferator-activated receptor delta (Homo sapiens) (UniProt Q03181); experiment: qHTS assay for small molecule antagonists of peroxisome proliferator-activated receptor delta signaling (AID 588535; active = well fitted inhibition curve with a large enough effect in the signal ratio, with a control signal flat, not every such curve was filed as active; the % refers to the signal ratio); conditions: HEK293T PPARd-UAS-bla, beta-lactamase FRET ratio, 18 h; series mostly up to 76.7 µM
# Procedure, shortened: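 Fluorescence from CCF4-loaded GeneBLAzer PPAR-delta-UAS-bla HEK293T cells (2 hrs RT loading) quantified reporter inhibition after an 18 hr, 37 C compound exposure across a titration.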
# [6] = qHTS assay for small molecule agonists of the antioxidant response element (ARE) signaling pathway (AID 651741; active = well fitted activation curve with a large enough effect in the signal ratio; the % refers to the signal ratio; also: potency is read from the fitted curve at half-maximal effect); conditions: HepG2 ARE-bla reporter, beta-lactamase FRET ratio, 16 h; series mostly up to 96 µM
# Procedure, shortened: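 Stably integrated ARE-beta-lactamase reporter HepG2 cells; 16 h compound incubation, 37 C; LiveBLAzer FRET substrate 2 h at room temperature; fluorescence intensity.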
# Peroxisome proliferator-activated receptor delta (Homo sapiens), sequence (Q03181 whole entry, looked up): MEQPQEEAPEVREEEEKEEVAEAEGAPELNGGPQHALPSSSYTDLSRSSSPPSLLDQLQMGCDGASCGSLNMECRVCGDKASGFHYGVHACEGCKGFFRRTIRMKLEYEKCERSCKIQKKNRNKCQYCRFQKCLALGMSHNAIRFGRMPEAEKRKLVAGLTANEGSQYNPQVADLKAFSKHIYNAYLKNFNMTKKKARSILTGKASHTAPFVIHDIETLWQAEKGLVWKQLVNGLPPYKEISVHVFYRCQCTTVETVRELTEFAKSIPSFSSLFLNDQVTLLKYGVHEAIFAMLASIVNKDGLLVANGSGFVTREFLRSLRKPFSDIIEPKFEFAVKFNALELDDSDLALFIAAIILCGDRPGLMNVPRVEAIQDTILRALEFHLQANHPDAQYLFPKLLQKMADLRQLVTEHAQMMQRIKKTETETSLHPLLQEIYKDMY
# Glucocorticoid receptor (Homo sapiens), sequence (P04150 whole entry, looked up): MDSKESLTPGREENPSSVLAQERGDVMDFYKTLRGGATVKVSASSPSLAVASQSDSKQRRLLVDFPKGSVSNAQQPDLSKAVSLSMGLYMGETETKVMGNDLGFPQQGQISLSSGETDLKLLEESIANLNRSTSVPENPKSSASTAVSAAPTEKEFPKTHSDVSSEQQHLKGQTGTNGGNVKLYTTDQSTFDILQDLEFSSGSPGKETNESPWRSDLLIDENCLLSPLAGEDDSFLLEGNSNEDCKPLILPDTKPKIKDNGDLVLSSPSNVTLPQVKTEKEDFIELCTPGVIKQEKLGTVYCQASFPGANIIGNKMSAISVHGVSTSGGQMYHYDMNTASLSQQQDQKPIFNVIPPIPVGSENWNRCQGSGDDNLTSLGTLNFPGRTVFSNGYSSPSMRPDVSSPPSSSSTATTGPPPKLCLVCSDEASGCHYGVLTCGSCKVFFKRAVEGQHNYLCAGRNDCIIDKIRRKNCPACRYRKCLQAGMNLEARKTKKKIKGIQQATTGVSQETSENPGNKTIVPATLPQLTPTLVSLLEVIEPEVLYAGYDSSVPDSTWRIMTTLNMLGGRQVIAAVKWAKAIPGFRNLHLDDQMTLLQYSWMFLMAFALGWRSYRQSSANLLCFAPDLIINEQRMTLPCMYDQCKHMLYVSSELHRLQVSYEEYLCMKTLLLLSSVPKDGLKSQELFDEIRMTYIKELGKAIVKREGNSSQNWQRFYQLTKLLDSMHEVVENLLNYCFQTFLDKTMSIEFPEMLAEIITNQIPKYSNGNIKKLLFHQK
# Thyroid hormone receptor beta (Homo sapiens), sequence (P10828 whole entry, looked up): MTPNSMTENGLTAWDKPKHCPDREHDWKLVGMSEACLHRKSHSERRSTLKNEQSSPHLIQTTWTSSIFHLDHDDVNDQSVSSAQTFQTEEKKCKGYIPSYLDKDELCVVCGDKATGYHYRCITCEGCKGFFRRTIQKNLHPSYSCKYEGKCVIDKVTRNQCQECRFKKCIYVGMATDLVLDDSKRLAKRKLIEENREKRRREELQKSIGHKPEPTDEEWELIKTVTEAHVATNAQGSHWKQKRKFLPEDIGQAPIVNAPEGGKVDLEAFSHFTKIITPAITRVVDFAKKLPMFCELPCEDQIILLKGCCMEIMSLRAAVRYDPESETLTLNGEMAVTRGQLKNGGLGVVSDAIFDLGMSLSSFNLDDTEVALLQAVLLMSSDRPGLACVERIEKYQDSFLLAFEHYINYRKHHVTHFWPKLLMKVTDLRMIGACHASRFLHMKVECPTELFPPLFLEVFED
# Bile acid receptor (Homo sapiens), sequence (Q96RI1 whole entry, looked up): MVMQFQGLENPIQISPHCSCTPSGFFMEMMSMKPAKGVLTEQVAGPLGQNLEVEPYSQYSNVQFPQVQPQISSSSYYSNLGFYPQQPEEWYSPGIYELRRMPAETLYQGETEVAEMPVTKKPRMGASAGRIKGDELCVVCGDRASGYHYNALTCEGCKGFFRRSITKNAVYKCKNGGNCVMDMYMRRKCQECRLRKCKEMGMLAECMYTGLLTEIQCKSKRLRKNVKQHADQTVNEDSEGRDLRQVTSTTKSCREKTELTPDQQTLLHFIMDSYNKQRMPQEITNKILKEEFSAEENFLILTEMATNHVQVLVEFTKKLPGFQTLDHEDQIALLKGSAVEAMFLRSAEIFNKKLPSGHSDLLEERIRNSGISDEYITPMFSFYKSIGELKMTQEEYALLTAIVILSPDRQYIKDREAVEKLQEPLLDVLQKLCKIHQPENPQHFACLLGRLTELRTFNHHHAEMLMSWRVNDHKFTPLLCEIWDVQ
structure (smiles),measurement,setting,value
COCCOCCOCCOC,Potency,[1],inactive
same,Potency,[2],inactive
same,activity change % (negative = inhibition),[3],2.02%
same,activation,[4],0.99%
CS(C)=O,Potency,[1],inactive
same,Potency,[2],inactive
same,Potency,[5],inactive
same,activity change % (negative = inhibition),[3],-25.7%
same,activation,[4],0.392%
COC(OC)(C(=O)c1ccccc1)c1ccccc1,Potency,[2],inactive
same,Potency,[5],inactive
same,activity change % (negative = inhibition),[3],-4.01%
same,Potency,[6],inactive
same,activation,[4],0.121%
CCCCCCCC[Si](OCC)(OCC)OCC,Potency,[5],inactive
same,activity change % (negative = inhibition),[3],3.89%
same,activation,[4],1.32%
CCCCC(CC)COC(=O)CS (stereo unspecified),Potency,[2],inactive
same,activity change % (negative = inhibition),[3],1.03%
same,activation,[4],1.76%
S=C(S)NCCNC(=S)S,Potency,[2],inactive
same,activity change % (negative = inhibition),[3],-7.47%
CC(C)C(=O)OC(=O)C(C)C,Potency,[2],inactive
same,activity change % (negative = inhibition),[3],8.71%
CCC(O)OCCCOC (stereo unspecified),Potency,[2],inactive
same,activity change % (negative = inhibition),[3],-6.47%
same,Potency,[6],inactive
same,activation,[4],1.22%
Brc1ccc(Oc2ccc(Br)cc2)cc1,Potency,[2],inactive
same,Potency,[5],inactive
same,activity change % (negative = inhibition),[3],11%
same,Potency,[6],inactive
O=C(Cl)c1cccc(C(=O)Cl)c1,Potency,[2],inactive
same,Potency,[5],inactive
same,activity change % (negative = inhibition),[3],-4.29%
COC(=O)c1ccc(I)cc1S(=O)(=O)NC(=O)Nc1nc(C)nc(OC)n1,Potency,[2],inactive
same,activity change % (negative = inhibition),[3],-17%
same,Potency,[6],inactive
COCCOCCOCCO,Potency,[2],inactive
same,Potency,[5],inactive
Cc1cc(Cc2cc(C)cc(C(C)(C)C)c2O)c(O)c(C(C)(C)C)c1,Potency,[6],48.6 µM (active)
CCCCC(CC)CN1C(=O)C2C3C=CC(C3)C2C1=O (stereo unspecified),activity change % (negative = inhibition),[3],4.69%
same,activation,[4],0.646%
O=C(O)c1cc(O)c2ccccc2c1O,Potency,[6],7.7 µM (active)
CCCCCCCCCCCCCCN(C)C,Potency,[6],inactive
same,activation,[4],-1.59%
O=C(c1ccccc1)c1ccc(O)c(O)c1O,Potency,[5],inactive
CCCCCCCCCCCC[N+](C)(C)C,Potency,[2],inactive
same,Potency,[6],19.3 µM (active)
same,activation,[4],-3.69%
CCCCCCCCCCCCCCC,Potency,[2],inactive
same,Potency,[5],inactive
same,activity change % (negative = inhibition),[3],5.8%
same,activation,[4],-1.21%
CCCCCCCC/C=C\CCCCCCCC(=O)OC,Potency,[2],inactive
same,activation,[4],-2.39%
COc1cc(Cl)c(OC)cc1N,Potency,[2],inactive
Cc1ccc2c(c1)C(=O)OC2=O,activity change % (negative = inhibition),[3],-5.6%
same,Potency,[6],inactive
O=C=NC1CCC(CC2CCC(N=C=O)CC2)CC1 (stereo unspecified),Potency,[5],inactive
CC(C)CC(C)(O)C#CC(C)(O)CC(C)C (stereo unspecified),Potency,[2],inactive
same,activity change % (negative = inhibition),[3],20.8%
same,Potency,[6],inactive
same,activation,[4],-0.882%
C[C@]12CC[C@@H]3c4ccc(O)cc4CC[C@H]3[C@@H]1CC[C@H]2O,activity change % (negative = inhibition),[3],-9.59%
same,Potency,[6],inactive
O=[N+]([O-])c1ccc(O)cc1C(F)(F)F,Potency,[6],34.4 µM (active)
Clc1nc(Cl)c(Cl)c(Cl)c1Cl,Potency,[2],inactive
same,activity change % (negative = inhibition),[3],-13.1%
same,Potency,[6],17.2 µM (active)
same,activation,[4],-1.8%
CCCCCCC(O)CCCCCCCCCCC(=O)OC (stereo unspecified),Potency,[2],inactive
same,Potency,[5],inactive
same,activity change % (negative = inhibition),[3],-2.76%
same,Potency,[6],inactive
same,activation,[4],-0.158%
